# Experimental data taken from PubChem BioAssay AID1159580 (chemical genetic matrix, 2015).
# In all, about 5,500 compounds went through this assay and about 2,000 (36%) were called active. About 18% were inconclusive and are not listed. Some of the results follow. A number with no mark means an inactive call. Rule as the data show it: active = normalized growth mostly below about 0.91 (no sharp cut-off); inconclusive = no clear call, values can overlap the other calls; inactive = mostly above about 0.92.
# Assay: chemical genetic growth profiling, strain panel (AID 1159580);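 also: tested at 20 µM; growth read once vehicle control cultures reached saturation at 30 °C; 1 = growth at the plate median or of vehicle wells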
# Settings: S. cerevisiae deletion strains, growth OD
compound,measurement,setting,value
CC(C)(OC(=O)c1ccccc1)[C@@H]1Cc2cc3ccc(=O)oc3cc2O1,normalized growth,"locus YBR021W, strain FUR4, stronger effect = lower value",0.939
same,normalized growth,"locus YBR229C, strain ROT2, stronger effect = lower value",0.986
same,normalized growth,"locus YCL029C, strain bik1, stronger effect = lower value",1.01
same,normalized growth,"locus YDL035C, strain GPR1, stronger effect = lower value",0.927
same,normalized growth,"locus YDL074C, strain BRE1, stronger effect = lower value",0.95
same,normalized growth,"locus YDL101C, strain DUN1, stronger effect = lower value",0.975
same,normalized growth,"locus YDL185W, strain tfp1, stronger effect = lower value",0.956
same,normalized growth,"locus YDL192W, strain arf1, stronger effect = lower value",0.982
same,normalized growth,"locus YDR101C, strain arx1, stronger effect = lower value",0.975
same,normalized growth,"locus YDR150W, strain NUM1, stronger effect = lower value",0.989
same,normalized growth,"locus YDR162C, strain NBP2, stronger effect = lower value",0.834 (active)
same,normalized growth,"locus YDR318W, strain mcm21, stronger effect = lower value",0.954
same,normalized growth,"locus YDR388W, stronger effect = lower value",0.994
same,normalized growth,"locus YDR502C, strain sam2, stronger effect = lower value",0.956
same,normalized growth,"locus YEL061C, strain CIN8, stronger effect = lower value",0.992
same,normalized growth,"locus YER110C, stronger effect = lower value",0.973
same,normalized growth,"locus YER155C, strain BEM2, stronger effect = lower value",0.999
same,normalized growth,"locus YER167W, strain BCK2, stronger effect = lower value",0.991
same,normalized growth,"locus YGL078C, strain dbp3, stronger effect = lower value",0.957
same,normalized growth,"locus YGL086W, strain mad1, stronger effect = lower value",0.987
same,normalized growth,"locus YGL248W, strain PDE1, stronger effect = lower value",0.94
same,normalized growth,"locus YGR078C, strain PAC10, stronger effect = lower value",0.945
same,normalized growth,"locus YGR135W, strain pre9, stronger effect = lower value",0.951
same,normalized growth,"locus YGR229C, strain SMI1, stronger effect = lower value",0.885
same,normalized growth,"locus YGR252W, strain gcn5, stronger effect = lower value",0.805
same,normalized growth,"locus YHR030C, strain SLT2, stronger effect = lower value",0.989
same,normalized growth,"locus YHR079C, strain IRE1 (second series), stronger effect = lower value",1
same,normalized growth,"locus YHR094C, strain hxt1, stronger effect = lower value",1
same,normalized growth,"locus YHR129C, strain ARP1, stronger effect = lower value",0.989
same,normalized growth,"locus YHR200W, strain rpn10, stronger effect = lower value",0.976
same,normalized growth,"locus YIL066C, strain RNR3, stronger effect = lower value",0.927
same,normalized growth,"locus YIL073C, strain SPO22, stronger effect = lower value",0.945
same,normalized growth,"locus YIL125W, strain kgd1, stronger effect = lower value",1
same,normalized growth,"locus YIR030C, strain dcg1, stronger effect = lower value",0.988
same,normalized growth,"locus YJL095W, strain BCK1, stronger effect = lower value",0.89
same,normalized growth,"locus YJL134W, strain LCB3, stronger effect = lower value",0.989
same,normalized growth,"locus YJL168C, strain set2, stronger effect = lower value",0.983
same,normalized growth,"locus YJL187C, strain SWE1 (second series), stronger effect = lower value",0.958
same,normalized growth,"locus YJR043C, strain POL32, stronger effect = lower value",0.978
same,normalized growth,"locus YJR075W, strain HOC1, stronger effect = lower value",0.976
same,normalized growth,"locus YKL009W, strain mrt4, stronger effect = lower value",0.958
same,normalized growth,"locus YKL068W, stronger effect = lower value",0.992
same,normalized growth,"locus YKL085W, strain MDH1 (second series), stronger effect = lower value",1
same,normalized growth,"locus YKL085W, strain MDH1, stronger effect = lower value",1
same,normalized growth,"locus YKR001C, strain vps1, stronger effect = lower value",0.997
same,normalized growth,"locus YLR039C, strain RIC1, stronger effect = lower value",1.05
same,normalized growth,"locus YLR058C, strain SHM2, stronger effect = lower value",0.975
same,normalized growth,"locus YLR102C, strain apc9, stronger effect = lower value",0.984
same,normalized growth,"locus YLR262C, strain YPT6, stronger effect = lower value",1.02
same,normalized growth,"locus YLR268W, strain sec22, stronger effect = lower value",0.977
same,normalized growth,"locus YLR330W, strain CHS5, stronger effect = lower value",0.976
same,normalized growth,"locus YLR342W, strain FKS1 (second series), stronger effect = lower value",1.01
same,normalized growth,"locus YLR371W, strain rom2, stronger effect = lower value",0.994
same,normalized growth,"locus YLR418C, strain cdc73, stronger effect = lower value",0.828 (active)
same,normalized growth,"locus YML016C, strain PPZ1, stronger effect = lower value",0.982
same,normalized growth,"locus YML032C, strain rad52, stronger effect = lower value",0.97
same,normalized growth,"locus YML124C, strain tub3, stronger effect = lower value",0.974
same,normalized growth,"locus YMR078C, strain ctf18, stronger effect = lower value",0.976
same,normalized growth,"locus YMR223W, strain ubp8, stronger effect = lower value",0.945
same,normalized growth,"locus YMR307W, strain GAS1, stronger effect = lower value",0.895
same,normalized growth,"locus YNL067W, strain RPL9B, stronger effect = lower value",0.96
same,normalized growth,"locus YNL128W, strain TEP1, stronger effect = lower value",0.981
same,normalized growth,"locus YNL233W, strain BNI4, stronger effect = lower value",0.968
same,normalized growth,"locus YNL250W, strain rad50, stronger effect = lower value",0.991
same,normalized growth,"locus YNL271C, strain bni1, stronger effect = lower value",0.938
same,normalized growth,"locus YNL298W, strain CLA4, stronger effect = lower value",0.942
same,normalized growth,"locus YNL307C, strain MCK1, stronger effect = lower value",0.975
same,normalized growth,"locus YNL322C, strain KRE1, stronger effect = lower value",0.984
same,normalized growth,"locus YNR052C, strain pop2, stronger effect = lower value",0.983
same,normalized growth,"locus YOL006C, strain TOP1, stronger effect = lower value",0.761
same,normalized growth,"locus YOL012C, strain htz1",1.01
same,normalized growth,"locus YOL147C, strain pex11, stronger effect = lower value",0.986
same,normalized growth,"locus YOR061W, strain CKA2, stronger effect = lower value",0.976
same,normalized growth,"locus YOR069W, strain VPS5, stronger effect = lower value",0.983
same,normalized growth,"locus YOR136W, strain idh2, stronger effect = lower value",0.987
same,normalized growth,"locus YOR144C, strain elg1, stronger effect = lower value",0.973
same,normalized growth,"locus YOR184W, strain ser1, stronger effect = lower value",0.861 (active)
same,normalized growth,"locus YOR316C, strain cot1, stronger effect = lower value",0.976
same,normalized growth,"locus YPL241C, strain CIN2, stronger effect = lower value",0.982
same,normalized growth,"locus YPR119W, strain clb2, stronger effect = lower value",0.993
same,normalized growth,"locus YPR141C, strain kar3, stronger effect = lower value",0.995
same,normalized growth,"locus YPR163C, strain tif3, stronger effect = lower value",0.973
same,normalized growth,"locus YPR167C, strain met16, stronger effect = lower value",0.98
same,normalized growth,"strain wtn01, stronger effect = lower value",0.986
